According to the supplement of paper PMC10646978:
± gives the standard deviation.

Tests used:
Details in all cases: modulator concentration 10 µM
[1] = test system: RAW-Dual (murine macrophage reporter line); assay: NF-kB reporter (SEAP) activity fold change vs agonist alone; higher = enhanced NF-kB activity
How it was run: (§1)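 RAW-Dual murine macrophage reporter cells were seeded at 50 000 per well in 384-well plates and pre-incubated 1 hour at 37 °C with compound pin-transferred to 10 μM final. After 1 hour, a PRR agonist was added and cells incubated overnight. Supernatant NF-κB (SEAP, QUANTI-Blue, 620 nm absorbance) and IRF (Lucia luciferase, QUANTI-Luc, luminescence) signals were divided by the mean agonist-only control on the same plate to give fold change. Two replicate plates were averaged, with errors by propagation.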

[2] = test system: RAW-Dual (murine macrophage reporter line); assay: IRF reporter (Lucia luciferase) activity fold change vs agonist alone; higher = enhanced IRF activity
How it was run: as §1

[3] = test system: RAW-Dual (murine macrophage reporter line); assay: viability score (confluency relative to resting cells, overnight) (fraction); higher = more viable, active = viable (0.7 or more)
How it was run: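 In 384-well plates, RAW-Dual macrophages received compound at a final 10 μM overnight. Two confluency masks were then made with IncuCyte software from IncuCyte images of all imaged wells. The viability score is defined as confluency relative to resting cells. Passing the cutoff required both masks to lie above 70% of resting cells.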

[4] = agonist: CpG ODN 1826 0.5 ug/mL

| SMILES | NF-kB reporter [1, 4] | NF-kB reporter ([1]; agonist: LPS 0.1 ug/mL) | NF-kB reporter ([1]; agonist: MPLA […]) | IRF reporter ([2]; agonist: 3'3'-cGAMP 10 ug/mL) | IRF reporter ([2]; agonist: LPS 0.1 ug/mL) | IRF reporter ([2]; agonist: MPLA […]) | viability score [3] |
| --- | --- | --- | --- | --- | --- | --- | --- |
| COc1ccc(OC)c(CN2CCCC(O)C2)c1 (configuration not stated) | 1.19 ± 0.075 | 1.01 ± 0.081 | 0.942 ± 0.027 | 0.963 ± 0.055 | 1.07 ± 0.061 | 1.06 ± 0.1 | 1 (active) |
| COC(=O)C1=CN(CC2CCCO2)C=C(C(=O)OC)C1c1ccccc1Cl (configuration not stated) | 1.67 ± 0.13 | 1.21 ± 0.069 | 2.32 ± 0.14 | 0.796 ± 0.051 | 0.845 ± 0.066 | 0.686 ± 0.043 | 0.982 (active) |
| CC(=O)NC(CS)C(=O)O (configuration not stated) | 0.957 ± 0.074 | 0.934 ± 0.068 | 0.96 ± 0.09 | 0.946 ± 0.035 | 1.08 ± 0.18 | 1.08 ± 0.18 | 1.03 (active) |
| CCOC(=O)c1ccc2nc(NC(=O)c3ccco3)sc2c1 | 0.971 ± 0.079 | 0.876 ± 0.064 | 1.13 ± 0.14 | 0.996 ± 0.051 | 1.35 ± 0.19 | 1.58 ± 0.3 | 1.01 (active) |
| CNCCC[C@]12CC[C@H](c3ccccc31)c1ccccc12 [Prestw-346] | 0.726 ± 0.082 | 0.842 ± 0.063 | 0.93 ± 0.095 | 1.12 ± 0.07 | 1.41 ± 0.14 | 1.59 ± 0.26 | 0.962 (active) |
| COc1ccc(CN2CCN(c3cc(C)nc4c5c(C)cc(C)nc5nn34)CC2)cc1F | 1.02 ± 0.08 | 0.961 ± 0.071 | 1.06 ± 0.13 | 1.17 ± 0.037 | 1.34 ± 0.18 | 1.42 ± 0.2 | 0.995 (active) |
| Cc1ccc2nc(NC(=O)CSc3nc4c(c(=O)n3-c3ccccc3)SCC4)sc2c1 | 0.845 ± 0.11 | 0.887 ± 0.1 | 0.853 ± 0.081 | 0.662 ± 0.021 | 1.16 ± 0.14 | 1.27 ± 0.18 | 1.02 (active) |
| Cc1nc2ccc(CN(C)c3ccc(C(=O)N[C@@H](CCC(=O)O)C(=O)O)s3)cc2c(=O)[nH]1 | 1.28 ± 0.1 | 1.03 ± 0.052 | 1.18 ± 0.1 | 0.863 ± 0.042 | 1.09 ± 0.063 | 1.07 ± 0.12 | 1 (active) |
| COc1ccc(CCNc2cc(C)nc3cc(-c4ccc(OC)c(OC)c4)nn23)cc1OC | 1.18 ± 0.067 | 1.13 ± 0.086 | 1.27 ± 0.035 | 0.733 ± 0.026 | 0.978 ± 0.073 | 1.13 ± 0.11 | 1 (active) |
| O=c1ccc2cc(O)c(O)cc2o1 | 1.34 ± 0.34 | 0.878 ± 0.044 | 1.03 ± 0.16 | 0.736 ± 0.026 | 1.34 ± 0.2 | 1.2 ± 0.12 | 0.986 (active) |
| COc1ccc(C=NNc2nc(Nc3ccc(C)cc3Br)nc(N3CCOCC3)n2)c(OC)c1 | 0.238 ± 0.024 | 1.13 ± 0.13 | 1.84 ± 0.18 | 0.649 ± 0.067 | 1.67 ± 0.23 | 2.01 ± 0.27 | 1.05 (active) |
| c1cc2c3c(cccc3c1)-c1nc3ccccc3nc1-2 | 0.993 ± 0.17 | 1.09 ± 0.13 | 1.02 ± 0.095 | 0.984 ± 0.026 | 1.32 ± 0.15 | 1.59 ± 0.3 | 1.01 (active) |
| N#CC[C@H](C1CCCC1)n1cc(-c2ncnc3[nH]ccc23)cn1 | 1.4 ± 0.11 | 0.341 ± 0.017 | 0.734 ± 0.074 | 0.269 ± 0.012 | 0.719 ± 0.063 | 0.764 ± 0.074 | 0.979 (active) |
| CCCCOc1ccc(CC(=O)NO)cc1 | 1.69 ± 0.38 | 1.56 ± 0.37 | 1.34 ± 0.076 | 0.241 ± 0.0073 | 0.87 ± 0.19 | 0.815 ± 0.062 | 0.999 (active) |
| CCCOc1ccc(CCC(=O)O)cc1 | 1.38 ± 0.33 | 1.08 ± 0.075 | 0.985 ± 0.035 | 1.07 ± 0.23 | 1.11 ± 0.05 | 1.05 ± 0.1 | 1 (active) |
| COc1ccc(CN(CCN(C)C)c2ccccn2)cc1 [Prestw-289] | 0.902 ± 0.068 | 1.08 ± 0.11 | 1.01 ± 0.026 | 0.976 ± 0.11 | 0.912 ± 0.1 | 0.848 ± 0.066 | 0.993 (active) |
| C[C@]1(O)C[C@@H](c2nc(-c3ccc4ccc(-c5ccccc5)nc4c3)c3c(N)nccn32)C1 | 0.797 ± 0.04 | 1.26 ± 0.1 | 0.899 ± 0.08 | 0.593 ± 0.055 | 0.971 ± 0.072 | 0.958 ± 0.17 | 1 (active) |
| Cc1ccc(-c2cc(C(F)(F)F)n3nc(C(=O)NCCCN4CCOCC4)cc3n2)cc1 | 0.995 ± 0.083 | 1.06 ± 0.098 | 0.983 ± 0.082 | 0.968 ± 0.024 | 1.31 ± 0.22 | 1.13 ± 0.22 | 1.01 (active) |
| CC[C@@]1(O)C(=O)OCc2c1cc1n(c2=O)Cc2cc3c(CN(C)C)c(O)ccc3nc2-1.Cl | 2.27 ± 0.11 | 1.41 ± 0.12 | 2.16 ± 0.11 | 2.12 ± 0.15 | 2.89 ± 0.17 | 3.26 ± 0.26 | 0.725 (active) |
| Cc1cc2ncc3c(n2n1)CCN(C(=O)c1cnoc1C)C3 | 0.857 ± 0.037 | 0.964 ± 0.077 | 1.02 ± 0.055 | 0.972 ± 0.045 | 1.11 ± 0.25 | 1.21 ± 0.43 | 0.896 (active) |
| O=C(CC1CC1)N1CCN(c2cc(C(F)(F)F)ncn2)CC1 | 0.929 ± 0.04 | 0.963 ± 0.081 | 1.29 ± 0.13 | 1.04 ± 0.091 | 1.04 ± 0.18 | 1.01 ± 0.43 | 1.01 (active) |
| CCC(C)C(=O)OC1CC(C)C=C2C=CC(C)C(CCC3CC(O)CC(=O)O3)C21 (configuration not stated) | 1.33 ± 0.32 | 1 ± 0.061 | 1.06 ± 0.13 | 0.919 ± 0.031 | 1.19 ± 0.19 | 1.1 ± 0.16 | 1 (active) |
| COc1c(C)c2c(c(O)c1C/C=C(\C)CCC(=O)O)C(=O)OC2 | 0.602 ± 0.047 | 0.146 ± 0.007 | 0.352 ± 0.032 | 0.453 ± 0.03 | 1.13 ± 0.066 | 1.31 ± 0.11 | 0.587 (inactive) |
| Cc1c(C(=O)Nc2ccc(N3C[C@@H](C)O[C@@H](C)C3)nc2)cccc1-c1ccc(OC(F)(F)F)cc1 | 1.25 ± 0.17 | 1.13 ± 0.2 | 1.64 ± 0.18 | 0.412 ± 0.024 | 1.13 ± 0.13 | 1.37 ± 0.1 | 0.824 (active) |
| CC1=C(C(=O)OCC(F)(F)C(F)(F)F)C(c2ccccc2)NC(=O)N1 (configuration not stated) | 0.847 ± 0.052 | 0.975 ± 0.077 | 0.863 ± 0.053 | 1.31 ± 0.05 | 1.34 ± 0.089 | 1.23 ± 0.23 | 0.934 (active) |
| COc1ccc(C2SCc3cc(C)c(C)cc3CS2)cc1OC | 0.831 ± 0.11 | 0.826 ± 0.069 | 1.1 ± 0.1 | 0.965 ± 0.045 | 1.4 ± 0.087 | 1.64 ± 0.14 | 1.01 (active) |
